Assay results from PubChem BioAssay (Tox21).
Inconclusive results are not listed. The source made the active and inactive calls. Unless noted, calls come from the whole dose curve; as a rule, active = well fitted curve in the direction sought with a large enough effect in the repeat runs; inconclusive = weak or mixed curves; inactive = no such curve, though single readings can be large; an effect the other way counts as inactive or inconclusive.

Key:
[1] = qHTS RealTime-Glo MT Cell Viability Assay in HEK293 cells - 0 hour (AID 1224880); note: top concentration of the series differs between compounds; nearly all actives have a fitted effect of over 45% in size
Summary of the method: (§1)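 Kinetic, non-lysing viability readout. Seed HEK293 (600/well) with reagent, incubate 5 h at 37 C/5% CO2, pin 23 nL compound in DMSO, incubate at 37 C, read luminescence at 0, 8, 16, 24, 32, 40 h.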

[2] = A CellTox Green Cytotoxicity Assay to monitor cytotoxicity in HEK293 cells - 32 hour (AID 1224881); note: nearly all actives have a fitted effect of over 40% in size
Summary of the method: (§2)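 Real-time, in one plate: 600 HEK293 cells/well with dead-cell DNA dye, pinned compound after 5 h, 37 C incubation over 40 h; viable cells give no appreciable fluorescence.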

[3] = A CellTox Green Cytotoxicity Assay to monitor cytotoxicity in HepG2 cells - 0 hour (AID 1224882); note: nearly all actives have a fitted effect of over 35% in size
Summary of the method: (§3)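 Cytotoxicity was tracked as dead-cell DNA fluorescence in HepG2 cells treated with test compounds at 37 C; each time-point value comes from one kinetic series spanning 0, 8, 16, 24, 32 and 40 h.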

[4] = A CellTox Green Cytotoxicity Assay to monitor cytotoxicity in HepG2 cells - 32 hour (AID 1224883); note: nearly all actives have a fitted effect of over 50% in size
Summary of the method: as §3

[5] = A CellTox Green Cytotoxicity Assay to monitor cytotoxicity in HEK293 cells - 8 hour (AID 1224884); note: nearly all actives have a fitted effect of over 35% in size
Summary of the method: as §2

[6] = qHTS RealTime-Glo MT Cell Viability Assay in HepG2 cells - 16 hour (AID 1224885); note: nearly all actives have a fitted effect of over 50% in size
Summary of the method: (§4)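 Viability was tracked continuously by NanoLuc luminescence from prosubstrate reduced by living HepG2 cells, at successive time points over 40 h of compound exposure. Cells with reagent were preincubated 5 h at 37 °C before compound addition.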

[7] = qHTS RealTime-Glo MT Cell Viability Assay in HEK293 cells - 24 hour (AID 1224886); note: nearly all actives have a fitted effect of over 50% in size; note: potency is the fitted concentration of half-maximal effect
Summary of the method: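 Viability tracked continuously by luminescence as live cells reduce a prosubstrate for NanoLuc; HEK293 cells preincubated 5 h, compound-treated at 37 C, and read at 0, 8, 16, 24, 32 and 40 h.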

[8] = qHTS RealTime-Glo MT Cell Viability Assay in HEK293 cells - 8 hour (AID 1224887); note: nearly all actives have a fitted effect of over 50% in size; note: potency is the fitted concentration of half-maximal effect
Summary of the method: as §1

[9] = A CellTox Green Cytotoxicity Assay to monitor cytotoxicity in HEK293 cells - 16 hour (AID 1224888); note: nearly all actives have a fitted effect of over 35% in size
Summary of the method: as §2

[10] = qHTS RealTime-Glo MT Cell Viability Assay in HepG2 cells - 0 hour (AID 1224889); note: nearly all actives have a fitted effect of over 50% in size
Summary of the method: as §4

[11] = A CellTox Green Cytotoxicity Assay to monitor cytotoxicity in HepG2 cells - 8 hour (AID 1224890); note: nearly all actives have a fitted effect of over 45% in size
Summary of the method: as §3

[12] = qHTS assay to identify small molecule antagonists of the estrogen receptor alpha (ER-alpha) signaling pathway using the BG1 cell line in the presence of 0.1 nM 17-beta-estradiol - cell viability counter screen (AID 1259241); note: nearly all actives have a fitted effect of over 40% in size
Summary of the method: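 Live-cell protease activity (CellTiter-Fluor fluorescence, 30 min) was read in the same wells after VM7Luc4E2 cells had been exposed to compounds with 0.1 nM 17beta-estradiol for 22 hr at 37C.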

[13] = qHTS assay to identify small molecule antagonists of the androgen receptor (AR) signaling pathway using the MDA cell line in the presence of 0.5 nM R1881 - cell viability counter screen (AID 1259242); note: nearly all actives have a fitted effect of over 45% in size
Summary of the method: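 Cells seeded at 3,000/well and allowed 5 hr at 37C, 0% CO2 before compound transfer and R1881 (0.5 nM final) addition; 16 hr later, live-cell protease fluorescence indicated cytotoxicity.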

[14] = target: Estrogen receptor (Homo sapiens) (UniProt P03372); test: qHTS assay to identify small molecule antagonists of the estrogen receptor alpha (ER-alpha) signaling pathway using the BG1 cell line in the presence of 0.1 nM 17-beta-estradiol (AID 1259244); note: nearly all actives have a fitted effect of over 50% in size
Summary of the method: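 Luciferase signal from VM7Luc4E2 ERE-reporter cells, co-dosed with test compound and 0.1 nM final 17beta-estradiol for 22 h, read with ONE-Glo.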

[15] = qHTS assay to identify small molecule HDAC inhibitors - cell viability counter screen (AID 1259365)
Summary of the method: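 HCT-116 (wild type), 1,500 cells/well, overnight 37C/5% CO2; compound in DMSO 2hr; CellTiter-Glo 30min RT; luminescence read.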

[16] = qHTS assay to identify small molecule agonists of the sonic hedgehog signaling (Shh) pathway - cell viability counter screen (AID 1259366); note: nearly all actives have a fitted effect of over 50% in size
Summary of the method: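 CellTiter-Fluor fluorescence read-out, 1 hr at 37C, added after 23hr compound exposure. Cells: 3T3 Gli1-Luc, an NIH/3T3 clone with stably integrated Gli1-Luc reporter, plated 4hr before compound.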

[17] = qHTS assay to identify small molecule antagonists of the sonic hedgehog signaling (Shh) pathway - cell viability counter screen (AID 1259367); note: nearly all actives have a fitted effect of over 55% in size
Summary of the method: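 Conditioned medium drove Shh signaling in 3T3 Gli1-Luc cells exposed to compounds at 37C and 5% CO2. Viability was determined from CellTiter-Fluor fluorescence, with reagent incubated 1 hr after 23 hr of treatment.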

[18] = qHTS assay to identify small molecule HDAC inhibitors (AID 1259364); note: potency is the fitted concentration of half-maximal effect;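 note: wild-type HCT-116 cells with endogenous class I/II HDAC activity; nearly all actives have a fitted effect of over 45% in size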
Summary of the method: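 HCT-116 wt cells, 1,500/well, overnight attach. Compounds (DMSO) 2 h, 37 °C. HDAC-Glo I/II, 30 min RT. Luminescence.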

[19] = qHTS assay to identify small molecule phospholipidosis (PLD) inducers (AID 1259344; active = well fitted curve in the direction sought with a large enough effect; an effect the other way counts as inactive or inconclusive)
Summary of the method: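 After 4 h attachment on collagen I, HepG2 cells were dosed with compound alongside LipidTOX Red, kept 24 h at 37 C, fixed, and imaged for lamellar phospholipid pits.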

[20] = target: Androgen receptor (Homo sapiens) (UniProt P10275); test: qHTS assay to identify small molecule antagonists of the androgen receptor (AR) signaling pathway using the MDA cell line in the presence of 0.5 nM R1881 (AID 1259243); note: nearly all actives have a fitted effect of over 50% in size
Summary of the method: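 Luminescence from an AR/GR-responsive MMTV-luciferase construct in MDA-kb2 breast carcinoma cells, read 30 min after ONE-Glo, following 16 hr co-treatment with compounds and 0.5 nM R1881.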

Measured: Potency

Estrogen receptor (Homo sapiens), sequence (P03372 whole entry, looked up): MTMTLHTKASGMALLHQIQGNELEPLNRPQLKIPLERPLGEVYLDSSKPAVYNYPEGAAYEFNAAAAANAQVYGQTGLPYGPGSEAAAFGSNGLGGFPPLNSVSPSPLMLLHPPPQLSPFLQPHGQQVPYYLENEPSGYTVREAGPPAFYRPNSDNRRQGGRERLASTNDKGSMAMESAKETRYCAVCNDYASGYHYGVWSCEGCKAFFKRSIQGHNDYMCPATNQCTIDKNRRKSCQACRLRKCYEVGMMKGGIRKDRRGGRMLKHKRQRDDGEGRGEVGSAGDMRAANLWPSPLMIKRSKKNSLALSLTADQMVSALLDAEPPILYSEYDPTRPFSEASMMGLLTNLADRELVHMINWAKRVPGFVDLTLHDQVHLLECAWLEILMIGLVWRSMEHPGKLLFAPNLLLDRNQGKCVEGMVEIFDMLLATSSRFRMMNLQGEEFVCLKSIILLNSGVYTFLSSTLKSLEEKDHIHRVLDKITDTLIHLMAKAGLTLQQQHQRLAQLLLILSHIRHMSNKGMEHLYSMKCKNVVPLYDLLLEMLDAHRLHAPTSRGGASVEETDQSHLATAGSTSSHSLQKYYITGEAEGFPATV
Androgen receptor (Homo sapiens), sequence (P10275 whole entry, looked up): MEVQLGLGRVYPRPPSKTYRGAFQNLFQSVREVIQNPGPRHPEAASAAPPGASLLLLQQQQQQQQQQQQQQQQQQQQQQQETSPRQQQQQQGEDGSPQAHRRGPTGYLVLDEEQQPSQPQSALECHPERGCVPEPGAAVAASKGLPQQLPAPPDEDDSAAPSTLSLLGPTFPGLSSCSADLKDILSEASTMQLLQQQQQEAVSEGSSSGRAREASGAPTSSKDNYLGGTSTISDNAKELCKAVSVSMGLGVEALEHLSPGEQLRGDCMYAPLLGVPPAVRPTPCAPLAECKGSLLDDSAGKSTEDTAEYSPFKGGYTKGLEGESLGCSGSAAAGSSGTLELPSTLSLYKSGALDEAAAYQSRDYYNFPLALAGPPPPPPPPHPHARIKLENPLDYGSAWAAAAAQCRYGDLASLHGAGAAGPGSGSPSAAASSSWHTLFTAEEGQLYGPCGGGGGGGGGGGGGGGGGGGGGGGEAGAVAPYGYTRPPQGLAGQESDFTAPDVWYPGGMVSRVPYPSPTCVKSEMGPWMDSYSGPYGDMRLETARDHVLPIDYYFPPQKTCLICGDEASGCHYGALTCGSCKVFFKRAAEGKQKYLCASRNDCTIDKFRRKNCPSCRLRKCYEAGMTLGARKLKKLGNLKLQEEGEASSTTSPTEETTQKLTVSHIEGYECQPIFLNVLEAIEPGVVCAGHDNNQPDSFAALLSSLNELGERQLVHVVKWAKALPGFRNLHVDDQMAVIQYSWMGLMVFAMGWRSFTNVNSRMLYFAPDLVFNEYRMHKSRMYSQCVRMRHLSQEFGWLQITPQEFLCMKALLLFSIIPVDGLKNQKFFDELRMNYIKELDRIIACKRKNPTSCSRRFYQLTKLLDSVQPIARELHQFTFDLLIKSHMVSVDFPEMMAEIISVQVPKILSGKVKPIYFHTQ

CC(CO)CO
inactive: [1] | [2] | [3] | [4] | [5] | [6] | [7] | [8] | [9] | [10] | [11] | [12] | [13] | [14] | [15] | [16] | [17]

FC(F)(F)c1ccccc1Cl
inactive: [1] | [2] | [3] | [4] | [5] | [6] | [7] | [8] | [9] | [10] | [11] | [12] | [13] | [14] | [18] | [15] | [16] | [17]

C[C@]1(Cn2ccnn2)[C@H](C(=O)O)N2C(=O)C[C@H]2S1(=O)=O
inactive: [1] | [2] | [3] | [4] | [5] | [6] | [7] | [8] | [9] | [10] | [11] | [12] | [13] | [14] | [19] | [18] | [15] | [16] | [17]

CCC(OCCCOC)OC(C)=O (stereo not drawn)
inactive: [1] | [2] | [3] | [4] | [5] | [6] | [7] | [8] | [9] | [10] | [11] | [12] | [13] | [18] | [15] | [16] | [17]

Cc1[nH]cnc1CN1CCc2c(c3ccccc3n2C)C1=O
inactive: [1] | [2] | [3] | [4] | [5] | [6] | [7] | [8] | [9] | [10] | [11] | [12] | [13] | [19] | [18] | [15] | [16] | [17]

CCC1NC(=O)c2cc(S(N)(=O)=O)c(Cl)cc2N1 (stereo not drawn)
inactive: [1] | [2] | [3] | [4] | [5] | [6] | [7] | [8] | [9] | [10] | [11] | [12] | [13] | [19] | [15] | [16] | [17]

CC[N+](CC)(CCNC(=O)C(=O)NCC[N+](CC)(CC)Cc1ccccc1Cl)Cc1ccccc1Cl
inactive: [1] | [2] | [3] | [4] | [5] | [6] | [7] | [8] | [9] | [10] | [11] | [12] | [13] | [14] | [19] | [18] | [15] | [16] | [17]

N#CCCN(CCO)CCO
inactive: [1] | [2] | [3] | [4] | [5] | [6] | [7] | [8] | [9] | [10] | [11] | [12] | [13] | [14] | [18] | [15] | [16] | [17]

C=C(C)C(=O)OCCCCCCCCCCCCC
inactive: [1] | [2] | [3] | [4] | [5] | [6] | [7] | [8] | [9] | [10] | [11] | [13] | [14] | [18] | [15] | [16] | [17]

CO/N=C(/C(=O)N[C@@H]1C(=O)N2C(C(=O)O)=C(COC(N)=O)CS[C@H]12)c1ccco1
inactive: [1] | [2] | [3] | [4] | [5] | [6] | [7] | [8] | [9] | [10] | [11] | [13] | [19] | [15] | [16] | [17]

CCOC(=O)c1ccc(OCCN2C[C@H](O)[C@@H](O)[C@H](O)[C@H]2CO)cc1
inactive: [1] | [2] | [3] | [4] | [5] | [6] | [7] | [8] | [9] | [11] | [12] | [13] | [14] | [19] | [18] | [15] | [16] | [17]

Oc1cccc(Nc2ccccc2)c1
inactive: [1] | [2] | [3] | [4] | [5] | [6] | [10] | [11] | [12] | [13] | [14] | [18] | [15] | [17]
active: [7] 14.4 µM | [8] 11.4 µM

CC(=O)OCC(=O)NCCCOc1cccc(CN2CCCCC2)c1
inactive: [1] | [2] | [3] | [4] | [5] | [6] | [7] | [8] | [9] | [11] | [12] | [13] | [20] | [19] | [18] | [15] | [16] | [17]

C=C(C)CCCC(C)CCO (stereo not drawn)
inactive: [1] | [2] | [3] | [4] | [5] | [6] | [7] | [8] | [9] | [11] | [13] | [14] | [18] | [15] | [16] | [17]

O=C1c2ccccc2C(=O)C1c1ccc(Br)cc1
inactive: [1] | [2] | [3] | [4] | [5] | [6] | [7] | [8] | [9] | [11] | [12] | [13] | [14] | [19] | [15] | [16] | [17]
active: [18] 18.8 µM

C=C/C(C)=C/C/C=C(\C)CCC=C(C)C
inactive: [1] | [2] | [3] | [4] | [5] | [6] | [7] | [8] | [10] | [11] | [12] | [13] | [14] | [15] | [16] | [17]
